Drawing on PubChem BioAssay (Tox21), this text covers Potency for 7 compounds.

“And” between values parts separate entries of the source, which are not always exact repeats. Equal entries are not always repeated. Results filed as inconclusive are left out. The source holds several records for some structures; these can differ, active in one and inactive in another. The source made the active and inactive calls. Unless noted, calls come from the whole dose curve.

A short description of experiment [1]: Nuclear factor erythroid 2-related factor 2/antioxidant responsive element (Nrf2/ARE) small molecule agonists: qHTS cell viability counter screen in human keratinocytes (AID 1919968; active = well fitted curve in the direction sought with a large enough effect in the repeat runs; an effect the other way counts as inactive or inconclusive; note: nearly all actives have a fitted effect of over 55% in size). An outline of the steps: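 HaCaT ARE reporter line, 1,500 cells/well; 5 h settle, 37 C/5% CO2; cpd in DMSO pinned; 23 h exposure; CellTiter-Fluor, 1 h; fluorescence.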
Background: Quantitative high-throughput screening tests each substance at several concentrations.

The nature of experiment [2]: Nuclear factor erythroid 2-related factor 2/antioxidant responsive element (Nrf2/ARE) small molecule agonists: luciferase reporter gene qHTS assay in human keratinocytes (AID 1919969). Note: nearly all actives have a fitted effect of over 35% in size. Note: potency is the fitted concentration of half-maximal effect.
The target of experiment [3] is Gonadotropin-releasing hormone receptor (Homo sapiens) (UniProt P30968). In words: Human gonadotropin-releasing hormone receptor (GnRHR) small molecule agonists, calcium flux assay in GnRHR-HEK293 cells (AID 1920063). Note: nearly all actives have a fitted effect of over 35% in size. An outline of the steps: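 GnRHR-HEK293, 1500 cells/well, 18 h 37 C/5% CO2; Ca dye 1 h 37 C; cpd pinned (DMSO), agonist mode; kinetic FL 480/540, 3 min, 1 s reads; 15 conc, n=3.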
Sequence of Gonadotropin-releasing hormone receptor (Homo sapiens) (P30968 whole entry, looked up): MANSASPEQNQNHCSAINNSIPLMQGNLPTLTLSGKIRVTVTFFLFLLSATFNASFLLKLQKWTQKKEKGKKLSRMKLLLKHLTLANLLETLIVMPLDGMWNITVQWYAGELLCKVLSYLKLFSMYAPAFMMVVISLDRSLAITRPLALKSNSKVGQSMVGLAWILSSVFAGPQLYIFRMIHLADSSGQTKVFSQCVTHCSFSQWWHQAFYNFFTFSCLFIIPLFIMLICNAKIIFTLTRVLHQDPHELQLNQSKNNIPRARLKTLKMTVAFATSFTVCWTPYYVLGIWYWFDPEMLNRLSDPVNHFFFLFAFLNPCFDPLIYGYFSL

Experiment [4] has as its target KiSS-1 receptor (Homo sapiens) (UniProt Q969F8). In words: Human kisspeptin (KISS1R) small molecule agonists, calcium flux assay in KISS1R-HEK293 cells (AID 1920064; active = well fitted curve in the direction sought with a large enough effect in the repeat runs; an effect the other way counts as inactive or inconclusive). An outline of the steps: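 Stable human KISS1R HEK293 line; 18 h plating, 37 C/5% CO2; calcium dye 1 h 37 C; compound pin transfer; kinetic fluorescence Ex/Em 480/540, 3 min.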
On the technique in general: Calcium assays in cells follow changes in intracellular calcium, usually with a dye or a luminescent sensor.

Experiment [5] in a line: G protein-coupled receptor (GPCR) small molecule agonists, calcium flux assay: HEK293 wild type cell line counter screen (AID 1920065). An outline of the steps: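 Kinetic fluorescence at Ex/Em 480/540, recorded every second over 3 min, served as the read-out after compound addition. Each compound was tested at 15 concentrations in triplicate on cells pre-loaded with calcium dye for 1 h.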

Experiment [6] can be described thus: p53 small molecule agonists, cell-based qHTS assay with human liver microsomes (AID 1963577).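 Note: p53 response element beta-lactamase reporter cells with liver microsomes plus NADPH.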 An outline of the steps: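 With metabolic activation: human liver microsomes (0.5 mg/mL final) plus NADPH (0.5 mg/mL final) added alongside compounds to p53RE-bla cells; 16 h 37 C exposure; beta-lactamase read by LiveBLAzer fluorescence.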
Experiment [7] can be described thus: p53 small molecule agonists, cell-based qHTS assay with rat liver microsomes (AID 1963578). An outline of the steps: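 Metabolic activation by rat liver microsomes and NADPH, each 0.5 mg/mL final, added right after compounds to p53RE-bla reporter cells (4,000/well, plated 5 h earlier). 16 h at 37 C, then LiveBLAzer substrate for 2 h at room temperature in the dark; fluorescence read-out.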

The nature of experiment [8]: p53 small molecule agonists, cell-based qHTS assay with human liver microsomes: qHTS cell viability counter screen (AID 1963579). Note: nearly all actives have a fitted effect of over 45% in size. An outline of the steps:
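Metabolic activation used human liver microsomes and NADPH, both 0.5 mg/mL final, over 16 hours at 37 C on p53RE-bla cells (4,000/well). Cytotoxicity measured by CellTiter-Glo luminescence, 30 min at room temperature.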

The nature of experiment [9]: p53 small molecule agonists, cell-based qHTS assay with rat liver microsomes: qHTS cell viability counter screen (AID 1963580). Note: nearly all actives have a fitted effect of over 45% in size. An outline of the steps:
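Intracellular ATP, by CellTiter-Glo luminescence, defines viability. HCT-116 p53RE-bla cells, 4,000 per well, were compound-treated in the presence of rat liver microsomes and NADPH for 16 h at 37 C.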

Experiment [10] is described as follows: p53 small molecule agonists, cell-based qHTS assay: qHTS cell viability counter screen (AID 1963581). Note: nearly all actives have a fitted effect of over 45% in size. An outline of the steps: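 HCT-116 p53RE-bla cells, 4,000/well, plated 5 h before compound pin transfer; 16 h at 37 C; bla substrate 2 h RT; then CellTiter-Glo, 30 min RT, luminescence.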
The nature of experiment [11]: p53 small molecule agonists, cell-based qHTS assay (AID 1963582; active = well fitted activation curve with a large enough effect in the signal ratio in the repeat runs, not every such curve was filed as active; the % refers to the signal ratio). An outline of the steps: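 Reporter line: p53RE-bla. Pre-incubation 5 h, 37 C, 5% CO2; compound (DMSO, pin tool) 16 h, 37 C; B/G FRET substrate 2 h RT; fluorescence intensity read.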
The target of experiment [12] is 5-hydroxytryptamine receptor 2A (Homo sapiens) (UniProt P28223). In words: 5-hydroxytryptamine receptor 2A (HTR2A) small molecule antagonists, cell-based qHTS assay (AID 1963586). Note: nearly all actives have a fitted effect of over 45% in size. An outline of the steps:
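Antagonist-mode intracellular calcium assay: DOI (4 nM) added after 5 min compound pre-incubation at room temperature to dye-loaded HTR2A-CHO cells. Fluorescence followed for 3 min, sampled every second.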

Experiment [13] has the same target. Nature of the experiment: 5-hydroxytryptamine receptor 2A (HTR2A) small molecule agonists, cell-based qHTS assay (AID 1963587). Note: nearly all actives have a fitted effect of over 30% in size. An outline of the steps:
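Kinetic calcium-flux fluorescence (2 min, 1 sec intervals) after compound addition in agonist mode. HTR2A-CHO cells were cultured 18 h, then dye-loaded 1 h at 37 C.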

The target in experiment [14] is Muscarinic acetylcholine receptor M1 (Homo sapiens) (UniProt P11229). In words: Cholinergic receptor muscarinic 1 (CHRM1) small molecule antagonists, cell-based qHTS assay (AID 1963588). Note: nearly all actives have a fitted effect of over 40% in size. An outline of the steps: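 CHRM1-CHO calcium-flux assay, antagonist mode. Cells were seeded 18 h, dye-loaded 1 h at 37 C and given compound for 5 min at RT, then acetylcholine was added at 50nM. FDSS fluorescence was read 3 min; 15 concentrations, three runs.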
Sequence of Muscarinic acetylcholine receptor M1 (Homo sapiens) (P11229 whole entry, looked up): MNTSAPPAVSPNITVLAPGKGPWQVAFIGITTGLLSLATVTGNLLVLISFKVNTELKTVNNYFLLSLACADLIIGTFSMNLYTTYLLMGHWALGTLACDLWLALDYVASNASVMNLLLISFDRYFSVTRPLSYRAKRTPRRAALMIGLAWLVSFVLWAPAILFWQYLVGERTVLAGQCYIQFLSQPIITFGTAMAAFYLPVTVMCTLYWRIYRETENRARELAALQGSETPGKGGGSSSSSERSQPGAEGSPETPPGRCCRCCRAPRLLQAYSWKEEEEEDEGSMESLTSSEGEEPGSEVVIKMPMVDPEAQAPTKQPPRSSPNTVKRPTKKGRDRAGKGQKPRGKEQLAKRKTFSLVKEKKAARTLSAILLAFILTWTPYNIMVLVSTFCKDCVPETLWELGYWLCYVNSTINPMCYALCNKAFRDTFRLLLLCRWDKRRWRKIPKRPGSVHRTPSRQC

The target is the same in experiment [15]. In words: Cholinergic receptor muscarinic 1 (CHRM1) small molecule agonists, cell-based qHTS assay (AID 1963589). Note: nearly all actives have a fitted effect of over 35% in size. An outline of the steps:
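Human M1 in stable CHO line; 18 h plating, 1 h dye load 37 C; cpd added (agonist mode); Ca2+ fluorescence kinetic read, 1 s intervals; 15 conc, 3 runs.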

Experiment [16] in a line: cAMP Responsive Elements (CRE) small molecule agonists, cell-based qHTS assay (AID 1963590). An outline of the steps: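 HEK 293T CRE-bla, 2,000 cells/well, 18 h preincubation 37 C/5% CO2; cpds (DMSO) pinned, 3 h; LiveBLAzer B/G FRET substrate, 2 h RT.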
Experiment [17] can be described thus: cAMP Responsive Elements (CRE) small molecule antagonists, cell-based qHTS assay (AID 1963591; active = well fitted inhibition curve with a large enough effect in the signal ratio in the repeat runs, not every such curve was filed as active; the % refers to the signal ratio). An outline of the steps: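 Beta-lactamase reporter read by FRET substrate (LiveBLAzer B/G) after 2 h at room temperature. CRE-bla HEK293T cells had received compound plus 0.25 uM (final) NKH477 for 3 h at 37 °C.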
Experiment [18] concerns the target Beta-2 adrenergic receptor (Homo sapiens) (UniProt P07550). Nature of the experiment: Adrenergic beta2 receptor (ADRB2) small molecule antagonists, cell-based qHTS assay (AID 1963592). Note: series mostly up to about 92 µM; nearly all actives have a fitted effect of over 50% in size. An outline of the steps: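 Cells (CHO, stable ADRB2 overexpression) incubated 18-20hr at 37C; compounds added from DMSO; agonist mix (1nM isoproterenol, 100uM IBMX, 25uM Ro-20-1724) added; 0.5hr RT; d2-cAMP and anti-cAMP-cryptate added; 1hr RT; 665/615 nm read.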

For experiment [19], the target named is D(2) dopamine receptor (Homo sapiens) (UniProt P14416). In words: Dopamine D2 receptor (DRD2) small molecule agonists, cell-based qHTS assay (AID 1963594). Note: nearly all actives have a fitted effect of over 35% in size. An outline of the steps:
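cAMP accumulation in DRD2-HEK293 cells measured by HTRF after 1 h detection; compounds added 10 min before NKH477 (200nM […]) forskolin-analogue stimulation, 30 min at room temperature, with Ro20-1724 present at 0.1 mM final.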

The target is the same in experiment [20]. In words: Dopamine D2 receptor (DRD2) small molecule antagonists, cell-based qHTS assay (AID 1963595; active = well fitted inhibition curve with a large enough effect in the signal ratio in the repeat runs, with a control signal flat; the % refers to the signal ratio). An outline of the steps:
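Readout: HTRF cAMP, cAMP-d2 competing with cellular cAMP for anti-cAMP cryptate, read after 1 h. Cells: DRD2-HEK293. Conditions: 0.1 mM Ro20-1724, 12 nM quinpirole, 200 nM NKH477, 30 min RT.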

Sequence of 5-hydroxytryptamine receptor 2A (Homo sapiens) (P28223 whole entry, looked up): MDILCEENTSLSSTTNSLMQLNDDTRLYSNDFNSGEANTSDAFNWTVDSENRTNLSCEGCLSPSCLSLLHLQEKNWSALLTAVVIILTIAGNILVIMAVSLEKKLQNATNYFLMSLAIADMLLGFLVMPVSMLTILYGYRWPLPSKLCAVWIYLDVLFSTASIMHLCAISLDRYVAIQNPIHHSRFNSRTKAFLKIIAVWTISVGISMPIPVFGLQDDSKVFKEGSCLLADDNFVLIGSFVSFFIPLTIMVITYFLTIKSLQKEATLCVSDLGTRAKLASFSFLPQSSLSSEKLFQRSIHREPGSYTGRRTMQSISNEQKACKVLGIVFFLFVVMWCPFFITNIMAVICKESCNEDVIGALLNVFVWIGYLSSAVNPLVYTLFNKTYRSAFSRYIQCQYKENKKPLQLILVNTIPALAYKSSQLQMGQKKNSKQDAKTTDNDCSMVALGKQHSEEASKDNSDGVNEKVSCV
Sequence of KiSS-1 receptor (Homo sapiens) (Q969F8 whole entry, looked up): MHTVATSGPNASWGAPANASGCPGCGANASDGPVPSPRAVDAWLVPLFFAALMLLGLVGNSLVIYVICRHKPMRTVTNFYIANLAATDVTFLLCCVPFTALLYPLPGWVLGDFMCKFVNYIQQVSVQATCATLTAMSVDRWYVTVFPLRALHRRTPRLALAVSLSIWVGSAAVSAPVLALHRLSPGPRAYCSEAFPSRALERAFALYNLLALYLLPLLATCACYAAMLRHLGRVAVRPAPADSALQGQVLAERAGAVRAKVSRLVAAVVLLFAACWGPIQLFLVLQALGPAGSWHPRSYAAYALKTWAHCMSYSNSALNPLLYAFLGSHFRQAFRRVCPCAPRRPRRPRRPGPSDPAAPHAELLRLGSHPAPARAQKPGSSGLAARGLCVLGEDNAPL
Sequence of D(2) dopamine receptor (Homo sapiens) (P14416 whole entry, looked up): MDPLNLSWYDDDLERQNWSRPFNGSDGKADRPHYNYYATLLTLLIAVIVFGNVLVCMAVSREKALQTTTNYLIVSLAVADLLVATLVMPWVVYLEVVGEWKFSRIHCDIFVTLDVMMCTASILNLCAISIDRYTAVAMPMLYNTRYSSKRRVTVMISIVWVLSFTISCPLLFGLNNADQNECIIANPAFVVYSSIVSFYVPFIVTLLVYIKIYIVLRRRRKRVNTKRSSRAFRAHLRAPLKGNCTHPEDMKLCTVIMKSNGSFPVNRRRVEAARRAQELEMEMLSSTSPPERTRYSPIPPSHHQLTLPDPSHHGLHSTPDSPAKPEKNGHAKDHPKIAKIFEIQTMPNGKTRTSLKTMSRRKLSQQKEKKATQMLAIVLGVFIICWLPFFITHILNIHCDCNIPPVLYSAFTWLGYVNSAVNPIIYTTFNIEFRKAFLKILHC
Sequence of Beta-2 adrenergic receptor (Homo sapiens) (P07550 whole entry, looked up): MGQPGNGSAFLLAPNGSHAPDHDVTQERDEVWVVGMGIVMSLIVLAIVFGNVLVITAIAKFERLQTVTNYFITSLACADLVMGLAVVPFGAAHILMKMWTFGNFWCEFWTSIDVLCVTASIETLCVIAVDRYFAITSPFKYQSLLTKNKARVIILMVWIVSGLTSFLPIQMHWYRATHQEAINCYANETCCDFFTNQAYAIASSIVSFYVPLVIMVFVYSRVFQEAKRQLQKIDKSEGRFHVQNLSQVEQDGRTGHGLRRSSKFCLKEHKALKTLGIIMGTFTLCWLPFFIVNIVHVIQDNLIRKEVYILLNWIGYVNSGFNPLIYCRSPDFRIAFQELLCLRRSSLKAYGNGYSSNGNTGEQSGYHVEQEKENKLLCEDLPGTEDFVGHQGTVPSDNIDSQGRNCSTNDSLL

On to `Nc1ccc(Br)cc1`, for which the Potency result in [1], in experiment [3], in experiment [4], in [5], in experiment [6] and in experiment [7] was “inactive” in each case. Also, the Potency result in experiment [8], in [9], in [10], in experiment [11], in [12] and in [13] was “inactive” throughout. For the same compound, the Potency result in experiment [14], in experiment [15], in experiment [16], in experiment [17], in experiment [18] and in [19] was “inactive” in each case. The Potency entry in [20] was “inactive”. For the same compound, the Potency in experiment [2] was 68.5 µM (active) and inactive.

For `CCCC(C)(COC(N)=O)COC(=O)NC(C)C` (configuration not stated), the Potency result in [1], in experiment [2], in experiment [3], in experiment [4], in experiment [5] and in experiment [6] was “inactive” each time. Also, the Potency result in experiment [7], in experiment [8], in experiment [9], in [10], in experiment [11] and in experiment [12] was “inactive” throughout. In addition, the Potency result in experiment [13], in [14], in experiment [15], in [16], in experiment [17] and in experiment [18] was “inactive” each time. The Potency entry in [19] and in [20] was “inactive” in each case.

For the compound `CC(C)CCON=O`, the Potency entry in [1], in [2], in [3], in experiment [4], in experiment [5] and in experiment [6] was “inactive” throughout. Besides, the Potency entry in [7], in experiment [8], in [9], in experiment [10], in experiment [11] and in experiment [12] was “inactive” each time. Further, the Potency entry in experiment [13], in experiment [14], in experiment [15], in experiment [16], in experiment [17] and in experiment [18] was “inactive” throughout. The Potency result in experiment [19] is “inactive”.

As to `C[C@@H]1CN(C2CCC(C#N)(c3ccc(F)cc3)CC2)CC[C@]1(C(=O)O)c1ccccc1` (some centres not stated), the Potency result in experiment [1], in experiment [2], in experiment [3], in [4], in experiment [5] and in experiment [6] was “inactive” throughout. Further, the Potency result in experiment [7], in experiment [8], in [9], in experiment [10], in experiment [11] and in experiment [12] was “inactive” throughout. The Potency entry in [13], in experiment [14], in experiment [15], in [16], in experiment [17] and in [18] was “inactive” in each case. In addition, in [19], the Potency result was “inactive”.

As to `O=NN(c1ccccc1)c1ccccc1`, the Potency entry in experiment [1], in [2], in experiment [3], in [4], in experiment [5] and in experiment [6] was “inactive” in each case. Further, the Potency entry in experiment [7], in experiment [8], in experiment [9], in experiment [10], in [11] and in experiment [12] was “inactive” throughout. In addition, the Potency entry in experiment [13], in experiment [14], in experiment [15], in experiment [16], in experiment [17] and in experiment [18] was “inactive” throughout. In addition, the Potency result in experiment [19] and in [20] was “inactive” throughout.

Take `CC(=O)CC(c1ccc(Cl)cc1)c1c(O)c2ccccc2oc1=O` (configuration not stated): the Potency result in experiment [1], in experiment [2], in [3], in [4], in experiment [5] and in [6] was “inactive” throughout. The Potency result in [7], in experiment [8], in experiment [9], in [10], in experiment [11] and in [12] was “inactive” each time. In addition, the Potency entry in [13], in [14], in [15], in experiment [16], in experiment [17] and in [18] was “inactive” in each case. For the same compound, the Potency result in [20] was “inactive”.

Regarding `Cc1ccc(N)cc1`, the Potency entry in experiment [1], in experiment [3], in experiment [4], in [5], in [6] and in [7] was “inactive” throughout. Moreover, the Potency result in [8], in experiment [9], in experiment [10], in experiment [11], in experiment [12] and in [13] was “inactive” throughout. Also, the Potency entry in [14], in [15], in experiment [16], in experiment [17], in experiment [18] and in [19] was “inactive” throughout. Further, in experiment [20], the Potency entry is “inactive”. For the same compound, in [2], the Potency result was “inactive and 48.6 µM (active)”.
